Results reported in PubChem BioAssay AID1460 (National Center for Advancing Translational Sciences (NCATS), 2008).
In all, about 270,000 compounds went through this assay and about 5,800 (2.1%) were called active. Another 16% or so got no clear call; they are omitted. Calls follow the shape of the dose curve; as a rule, active = well fitted inhibition curve with a large enough effect; inconclusive = small, poorly fitted or top-dose-only effect; inactive = flat fitted curve, though single readings scatter. What follows is part of a selection rich in actives, with near analogues and random picks from the rest. Where a call stands in place of a potency, no number is given.

Biological target: Microtubule-associated protein tau (Homo sapiens) (UniProt P10636)
Sequence (P10636 561-689 P618L limits assumed): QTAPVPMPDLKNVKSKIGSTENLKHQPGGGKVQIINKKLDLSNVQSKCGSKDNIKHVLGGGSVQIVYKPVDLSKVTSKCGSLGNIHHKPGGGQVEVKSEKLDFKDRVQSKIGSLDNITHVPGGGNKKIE
Assay: qHTS for Inhibitors of Tau Fibril Formation, Thioflavin T Binding; also: nearly all actives have a fitted effect of over 55% in size
Details: recombinant tau K18 P301L (four-repeat tau fragment), heparin-induced fibrillization, ThT fluorescence; series mostly up to 57.4 µM
Method in brief: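 In this qHTS, human K18 P301L tau is incubated with compound and heparin for 6 hr at 37 C, and Thioflavin T fluorescence then reports fibril load.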
Potency is read from the fitted curve at half-maximal effect.

Row | SMILES | Potency
1 | CCC(=O)Nc1ccc(C(=O)Nc2cccc(OC)c2)cc1 | inactive
2 | O=C(Nc1ccc(C(=O)OCc2cc(=O)n3nc(C4CC4)sc3n2)cc1)c1ccc(F)cc1 | inactive
3 | Cc1ccc(Cn2cc(CCC(=O)NCc3ccc(OC(C)C)cc3)c3ccccc32)cc1 | inactive
4 | Nc1ccc(Nc2ccccc2)cc1 | 15.8 µM (active)
5 | CC(=O)N/C(=C/c1ccc(Cl)cc1)C(=O)NCCc1c[nH]c2ccccc12 | inactive
6 | Cc1ccc2sc(N(Cc3cccnc3)C(=O)C3COc4ccccc4O3)nc2c1C (stereo not given) | inactive
7 | O=C(N/N=C\c1ccc(Br)cc1)c1ccc(Cn2cccn2)o1 | inactive
8 | Cc1ccc2nc(COc3cccc(NC(=O)Nc4ccc(C)c(Cl)c4)c3)cc(=O)n2c1 | inactive
9 | Cc1ccc(Cl)cc1N1CCN(C(=O)c2cn(C)c3ccc(S(=O)(=O)N(C)C4CCCCC4)cc3c2=O)CC1 | inactive
10 | COc1ccccc1CNS(=O)(=O)c1cc(Br)cc2c1N(C(C)=O)C(C)C2 (stereo not given) | inactive
11 | O=C(Nc1ccccc1Br)c1cc(CN2CCCC2)on1 | inactive
12 | CCCS(=O)(=O)N1CCCC(C(=O)NCc2ccco2)C1 (stereo not given) | inactive
13 | COc1ccc2c(c1OC)C(=O)OC2Nc1nc(-c2ccccc2)cs1 (stereo not given) | 17.8 µM (active)
14 | COCCNC(=O)Nc1ccc2nc(-c3ccco3)c(-c3ccco3)nc2c1 | 3.98 µM (active)
15 | Cc1ccc(-n2c(C)cc(/C=N/Nc3ccc([N+](=O)[O-])cn3)c2C)c(C)c1 | 3.98 µM (active)
16 | Cc1ccc(S(=O)(=O)c2ccc(Oc3ccccc3)cc2)cc1 | inactive
17 | O=[N+]([O-])c1cccc(Nc2c3ccccc3nc3ccccc23)c1 | inactive
18 | COc1ccc(Cl)cc1S(=O)(=O)N1CCC(c2ccncc2)CC1 | inactive
19 | Cc1ccc(N(C)C(=O)C2CCN(S(=O)(=O)c3ccc4c(c3)CCCN4C(=O)C3CCC3)CC2)cc1 | inactive
20 | COc1ccc(S(=O)(=O)Nc2ccc(O)c(Sc3nc4ccccc4s3)c2)cc1 | inactive
21 | CCOc1ccc(N2CC(C(=O)NCCN3C(=O)S/C(=C\c4cccnc4)C3=O)CC2=O)cc1 (stereo not given) | 22.4 µM (active)
22 | CCc1cccc(NC(=O)CN(c2ccc(C)c(C)c2)S(=O)(=O)c2ccsc2C(=O)OC)c1 | inactive
23 | CCCCNC(=O)C(=O)c1ccccc1NC(C)=O | inactive
24 | CCCN(CC(=O)Nc1ccc(C(N)=O)cc1)CC(=O)Nc1ccccc1C | inactive
25 | CCOc1ccc(NC(=O)c2cn(C3CCCCC3)c(=O)c3c2c2ccccc2n3C)cc1 | inactive

Row | SMILES | Potency
26 | CCN1C(=O)/C(=C2/Sc3ccccc3N2CCCS(=O)(=O)O)SC1=S | inactive
27 | CC(C)c1ccc(C2CC(=O)N3CN(C4CCCCC4)CSC3=C2C#N)cc1 (stereo not given) | 22.4 µM (active)
28 | COc1ccc(C(=O)CSc2c(C(C)C)cnc3c2c(=O)n(C)c(=O)n3C)cc1 | inactive
29 | Fc1ccc(CSc2nc(NCc3ccccc3)c3ccccc3n2)cc1 | inactive
30 | Cc1cc(C)cc(NS(=O)(=O)c2cc3c(cc2C)NC(=O)CO3)c1 | inactive
31 | O=C(CCl)NNc1cccc(Cl)n1 | 14.1 µM (active)
32 | Cc1ccc(NC(=O)c2cc3cc(C)ccc3n2C)cc1 | inactive
33 | COc1ccc(NC(=O)CCCc2nnc3n(CCC(C)C)c(=O)c4sccc4n23)c(OC)c1 | inactive
34 | Nc1nnnn1CC(=O)N/N=C/c1ccc(-c2cccc(Cl)c2)o1 | inactive
35 | O=C(NCc1ccc(Cl)cc1)c1ccc2c(c1)nnn2C1CCCC1 | inactive
36 | O=C1OC(NC(=O)c2ccccc2)C(N2CCOCC2)=C1Cl (stereo not given) | inactive
37 | CCOc1ccc(C(=O)N2CCN(CCc3ccccn3)CC2)cc1 | inactive
38 | Cc1ccc(NC(=O)Cn2nnc3sc4c(c3c2=O)CCC(C)C4)cc1 (stereo not given) | inactive
39 | CCN(CC)C(=O)C(=O)Nc1cccc(Br)c1 | inactive
40 | CCN(CC)c1cc(NC2CCCCC2)c2c3c(onc13)-c1ccccc1C2=O | 11.2 µM (active)
41 | CCOC(=O)c1c(S(=O)(=O)N2CCCC(C(=O)NCc3cccc(C)c3)C2)c(C)n(C)c1C (stereo not given) | inactive
42 | CCOc1ccc(NC(=O)C(=O)NCCc2csc3nc(-c4ccccc4F)nn23)cc1 | inactive
43 | Cc1cccc(COc2ccccc2/C=N/Nc2ccc([N+](=O)[O-])cc2)c1 | 3.16 µM (active)
44 | O=C(Nc1ccccc1Cl)N1CCC(CN2CCCC2)CC1 | inactive
45 | CCOC(=O)c1cc(-c2ccc(OC)c(S(=O)(=O)Nc3ccc(OC)cc3OC)c2)on1 | inactive
46 | CCOC(=O)N1CCc2c(sc3c2C(=O)NC(c2ccccc2F)N3)C1 (stereo not given) | inactive
47 | CCOc1ccc(N(CC)S(=O)(=O)N2CCCC(C(=O)NCc3ccc(SC)cc3)C2)cc1 (stereo not given) | inactive
48 | CCn1c2c(c(=O)n3ncc(C(=O)N4CCN(c5ccccc5)CC4)c13)CN(Cc1ccc(OC)cc1)CC2 | inactive
49 | CCOC(=O)c1c(-c2ccccc2)csc1NC(=S)NC(=O)c1ccccc1 | inactive
50 | N#C/C(=C\C1=C(N2CCOCC2)C(=C\c2ccccc2)/CC1)C(=O)Nc1ccccc1F | 3.16 µM (active)

Row | SMILES | Potency
51 | C=CC(C1=CC(=O)C=CC1=O)c1ccc(O)cc1 (stereo not given) | 28.2 µM (active)
52 | CCC(=O)Nc1cccc(-c2nc3cc(C)ccc3o2)c1 | inactive
53 | Cc1ccc(-c2nc(SCc3ccc(Br)cc3)n3[nH]c(=O)cc3n2)cc1 | inactive
54 | COC(=O)c1[nH]c2ccc(Br)cc2c1NC(=O)Oc1ccccc1 | 15.8 µM (active)
55 | Cc1ccc2nc(COc3cccc(NC(=O)c4cccc(Cl)c4)c3)cc(=O)n2c1 | inactive
56 | Cc1cccc(NC(=O)N2CCC(CN3CCc4ccccc4C3)CC2)c1C | inactive
57 | Cc1ccc(CNC(=O)CSc2c(C)cnc3c2c(=O)n(C)c(=O)n3C)cc1 | inactive
58 | COc1cccc(CNC(=O)C2CCN(S(=O)(=O)c3ccc4c(ccn4C)c3)CC2)c1 | inactive
59 | O=[N+]([O-])c1ccc(N2CCN(S(=O)(=O)c3ccc4ccccc4c3)CC2)cc1NCc1ccco1 | inactive
60 | CCOC(=O)c1sc(=S)n2c1[nH]c(=O)c1ccc(C(=O)OC)cc12 | 7.08 µM (active)
61 | NC1=NC(c2cc(F)cc(F)c2)n2c(nc3ccccc32)N1 (stereo not given) | inactive
62 | CC(C)C(=O)Nc1nc2c(s1)CC(C(C)(C)C)CC2 (stereo not given) | inactive
63 | CNC(=S)Nc1ccc([N+](=O)[O-])cc1 | inactive
64 | CCN(CC)c1ccc(/C=N/Nc2nc(C)cc(C)n2)c(O)c1 | inactive
65 | O=C(c1ccncc1)c1ccc([N+](=O)[O-])cc1 | inactive
66 | O=C(Nc1ccc2nccnc2c1)c1ccco1 | inactive
67 | CCOC(=O)Cc1csc(NC(=O)CSc2nc(C)cc(=O)[nH]2)n1 | 28.2 µM (active)
68 | CC(=O)Nc1cccc(NC(=O)CSc2cn(CC(=O)N3CCCC3)c3ccccc23)c1 | inactive
69 | CN(C)N=Nc1ccc2nc[nH]c2c1 | 4.47 µM (active)
70 | Nc1nc(-c2sc3nc4c(cc3c2N)CCCC4)nc(N2CCOCC2)n1 | 3.55 µM (active)
71 | Cc1ccc(C)c(Oc2c(C(F)(F)F)oc3c(CN4CCN(C)CC4)c(O)ccc3c2=O)c1 | inactive
72 | Cc1ccc(CN2CCC(CNC(=O)c3cnn(-c4ccc(C)cc4)c3C3CCN(C(=O)OC(C)(C)C)CC3)CC2)cc1 | inactive
73 | COc1cc(-c2cc3n(C)c(C)c(CCC(=O)Nc4ccc(F)cc4)c(=O)n3n2)cc(OC)c1OC | inactive
74 | O=C(NC(=S)Nc1ccc(S(=O)(=O)Nc2ncccn2)cc1)c1cccc(Br)c1 | inactive
75 | Cc1ccc(Nc2ccc3cc(S(=O)(=O)N4CCCCC4)ccc3n2)cc1F | inactive

Row | SMILES | Potency
76 | CCCCOc1ccc(Cn2c(=O)oc3ccc(C)cc32)cc1OC | inactive
77 | CCOC(=O)Cn1c(=O)n(-c2ccccc2OC)c2nc(-c3cccc(F)c3)nc(C(N)=O)c21 | inactive
78 | Cc1cc(-c2n[nH]c(=S)n2/N=C/C(Br)=C/c2ccccc2)n[nH]1 | 12.6 µM (active)
79 | Cc1ccc(C(=O)Cn2cc([N+](=O)[O-])nc2C)cc1 | inactive
80 | Cc1cccc2c(=O)cc(CSc3ccccc3NC(=O)C(C)C)[nH]c12 | inactive
81 | CCc1ccc(-c2cc(C(=O)NCc3ccco3)c3ccccc3n2)s1 | 25.1 µM (active)
82 | O=C(CN1C(=O)COc2ccc(S(=O)(=O)N3CCCCCC3)cc21)N1CCN(c2cccc(C(F)(F)F)c2)CC1 | inactive
83 | O=C(Cn1cnc2c(oc3ccccc32)c1=O)Nc1ccc(OC(F)(F)F)cc1 | inactive
84 | COc1cccc(C(=O)Nc2nnc(S(=O)(=O)N3CCOCC3)s2)c1 | 3.16 µM (active)
85 | CCOc1ccc(NC(=O)CCC(=O)N2CC(C)Oc3ccc(C)cc32)cc1 (stereo not given) | inactive
86 | Cc1cc(Oc2ccccc2)nc(N2CCOCC2)n1 | inactive
87 | COC(=O)c1ccc(NC(=O)c2cc(Cl)ccc2OC)cc1 | inactive
88 | COc1ccc(CCNC(=O)c2ccc3c(c2)sc2nc(-c4ccc(C)cc4)cn23)cc1OC | inactive
89 | CCN1/C(=C/c2ccc3ccc(C)cc3[n+]2CC)Sc2ccccc21 | inactive
90 | Cc1[nH][nH]c(=O)c1C(c1ccc(-c2ccc(Cl)cc2)o1)c1c(C)[nH][nH]c1=O | 7.08 µM (active)
91 | CCC(=O)N1c2ccccc2CC1C(=O)N1CCN(c2ccccc2F)CC1 (stereo not given) | inactive
92 | C/C(=N\NC(=O)c1cccnc1)c1ccc(-c2ccccc2)cc1 | inactive
93 | CCc1ccc2nc3sc(C(=O)Nc4nnc(CC)s4)c(N)c3cc2c1 | 3.98 µM (active)
94 | CCc1c(C)sc(NC(=O)/C=C/c2ccc3c(c2)OCO3)c1C(=O)OC | inactive
95 | COc1ccc(NC(=O)c2cc3cc(C)ccc3n2C)cc1 | inactive
96 | Cc1ccc(CNC(=O)CCC(=O)N2Cc3ccccc3Oc3ncccc32)cc1 | inactive
97 | CCc1ccc(NC(=O)c2nn(-c3ccc(C)cc3)c(=O)n(C)c2=O)cc1 | inactive
98 | Cc1nn(C)c2c1c(C(F)(F)F)cc(=O)n2C(C)C(=O)NCc1ccc(Cl)cc1 (stereo not given) | inactive
99 | Cc1ccc2cccc(NC(=O)c3ccc(OC(C)C)cc3)c2n1 | inactive
100 | OCCC1CN(Cc2cccc(OC3CCCC3)c2)CCN1Cc1ccsc1 (stereo not given) | inactive
